Among the data in ChEMBL document CHEMBL1961873, “Compounds: GSK PKIS; Assays: Nanosyn kinase panel” (2012) are inhibition values, retold here.

In experiment [1] the target is Mast/stem cell growth factor receptor Kit (Homo sapiens) (UniProt P10721). The conditions noted are these: at 1 µM.
Experiment [2] relates to Mast/stem cell growth factor receptor Kit (Homo sapiens), P10721 [D816V]. As to conditions: at 0.1 µM.
Experiment [3] has the same test system. As to conditions: at 1 µM.
Experiment [4] has as its system Mast/stem cell growth factor receptor Kit (Homo sapiens), P10721 [T670I]. As to conditions: at 0.1 µM.
Experiment [5] has the same test system. The conditions noted are these: at 1 µM.
Experiment [6] deals with Mast/stem cell growth factor receptor Kit (Homo sapiens), P10721 [V560G]. The conditions noted are these: at 0.1 µM.
Experiment [7] has the same test system. As to conditions: at 1 µM.
The target of experiment [8] is Tyrosine-protein kinase Lck (Homo sapiens) (UniProt P06239). The conditions noted are these: at 0.1 µM.
Experiment [9] has the same target. The conditions noted are these: at 1 µM.
Experiment [10] addresses Leukocyte tyrosine kinase receptor (Homo sapiens) (UniProt P29376). The conditions noted are these: at 0.1 µM.
Experiment [11] shares this target. The conditions noted are these: at 1 µM.
Experiment [12] deals with Tyrosine-protein kinase Lyn (Homo sapiens) (UniProt P07948). As to conditions: at 0.1 µM.
For experiment [13] the target is unchanged. The conditions noted are these: at 1 µM.
For experiment [14] the target is unchanged. As to conditions: at 0.1 µM. The source holds these as a separate data set.
The target is the same in experiment [15]. The conditions noted are these: at 1 µM. The source holds these as a separate data set.
Experiment [16] deals with T1, Tyrosine-protein kinase Mer (Homo sapiens) (UniProt Q12866).
T1 sequence (whole entry): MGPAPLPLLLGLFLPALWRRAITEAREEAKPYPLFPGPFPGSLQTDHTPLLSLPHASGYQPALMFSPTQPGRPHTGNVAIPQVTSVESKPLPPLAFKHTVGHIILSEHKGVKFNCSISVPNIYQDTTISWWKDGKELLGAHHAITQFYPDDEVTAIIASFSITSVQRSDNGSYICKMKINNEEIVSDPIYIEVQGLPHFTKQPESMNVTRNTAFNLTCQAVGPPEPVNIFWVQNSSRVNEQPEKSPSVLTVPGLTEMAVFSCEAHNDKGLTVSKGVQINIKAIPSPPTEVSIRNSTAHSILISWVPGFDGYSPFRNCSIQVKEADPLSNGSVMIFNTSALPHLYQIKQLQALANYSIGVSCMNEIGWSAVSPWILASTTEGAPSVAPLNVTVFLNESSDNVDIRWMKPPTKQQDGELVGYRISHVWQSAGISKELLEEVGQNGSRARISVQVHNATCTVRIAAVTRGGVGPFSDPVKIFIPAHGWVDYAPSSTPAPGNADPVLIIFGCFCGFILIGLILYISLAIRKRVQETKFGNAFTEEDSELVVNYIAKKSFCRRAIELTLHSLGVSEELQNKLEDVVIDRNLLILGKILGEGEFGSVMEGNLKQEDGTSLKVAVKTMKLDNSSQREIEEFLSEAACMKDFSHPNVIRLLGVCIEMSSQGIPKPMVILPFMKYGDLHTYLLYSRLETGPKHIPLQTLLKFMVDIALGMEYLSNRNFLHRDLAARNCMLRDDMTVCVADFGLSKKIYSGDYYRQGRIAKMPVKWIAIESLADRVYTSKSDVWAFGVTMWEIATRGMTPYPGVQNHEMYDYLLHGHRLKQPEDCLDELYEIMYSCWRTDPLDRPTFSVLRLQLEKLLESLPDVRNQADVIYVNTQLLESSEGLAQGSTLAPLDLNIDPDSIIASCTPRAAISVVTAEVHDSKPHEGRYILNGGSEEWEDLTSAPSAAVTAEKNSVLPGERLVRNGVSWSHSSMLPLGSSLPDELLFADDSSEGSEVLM
As to conditions: at 0.1 µM.

The target in experiment [17] is T1, Tyrosine-protein kinase Mer (Homo sapiens). As to conditions: at 1 µM.
The target in experiment [18] is Hepatocyte growth factor receptor (Homo sapiens) (UniProt P08581). As to conditions: at 0.1 µM.
Experiment [19] shares this target. As to conditions: at 1 µM.
Experiment [20] has as its target T2, Muscle, skeletal receptor tyrosine-protein kinase (Homo sapiens) (UniProt O15146).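 Further: values are mean inhibition of MuSK from the GSK PKIS kinase screening panel.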
T2 sequence (whole entry): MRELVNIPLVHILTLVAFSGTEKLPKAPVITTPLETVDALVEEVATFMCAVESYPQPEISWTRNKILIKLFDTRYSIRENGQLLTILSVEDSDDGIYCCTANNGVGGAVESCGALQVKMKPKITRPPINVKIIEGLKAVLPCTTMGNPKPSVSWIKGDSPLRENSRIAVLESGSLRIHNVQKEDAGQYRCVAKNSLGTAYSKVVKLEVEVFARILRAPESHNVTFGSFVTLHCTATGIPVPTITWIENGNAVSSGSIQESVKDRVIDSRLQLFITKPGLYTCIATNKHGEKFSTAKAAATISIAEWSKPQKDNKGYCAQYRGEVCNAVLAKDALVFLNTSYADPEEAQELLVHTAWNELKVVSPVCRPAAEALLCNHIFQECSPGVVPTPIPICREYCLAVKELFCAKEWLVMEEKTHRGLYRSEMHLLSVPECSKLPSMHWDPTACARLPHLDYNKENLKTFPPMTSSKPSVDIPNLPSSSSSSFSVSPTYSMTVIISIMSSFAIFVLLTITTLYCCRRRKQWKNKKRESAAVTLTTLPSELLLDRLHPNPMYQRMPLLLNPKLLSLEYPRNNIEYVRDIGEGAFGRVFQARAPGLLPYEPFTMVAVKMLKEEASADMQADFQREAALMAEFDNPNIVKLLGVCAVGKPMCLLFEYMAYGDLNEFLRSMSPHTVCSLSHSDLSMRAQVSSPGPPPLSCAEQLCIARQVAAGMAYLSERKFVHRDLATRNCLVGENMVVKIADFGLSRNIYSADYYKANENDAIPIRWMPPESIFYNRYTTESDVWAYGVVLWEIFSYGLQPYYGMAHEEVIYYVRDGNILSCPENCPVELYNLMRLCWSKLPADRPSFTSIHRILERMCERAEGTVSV
The conditions noted are these: at 0.1 µM.

Chain of Leukocyte tyrosine kinase receptor (Homo sapiens) (P29376 whole entry): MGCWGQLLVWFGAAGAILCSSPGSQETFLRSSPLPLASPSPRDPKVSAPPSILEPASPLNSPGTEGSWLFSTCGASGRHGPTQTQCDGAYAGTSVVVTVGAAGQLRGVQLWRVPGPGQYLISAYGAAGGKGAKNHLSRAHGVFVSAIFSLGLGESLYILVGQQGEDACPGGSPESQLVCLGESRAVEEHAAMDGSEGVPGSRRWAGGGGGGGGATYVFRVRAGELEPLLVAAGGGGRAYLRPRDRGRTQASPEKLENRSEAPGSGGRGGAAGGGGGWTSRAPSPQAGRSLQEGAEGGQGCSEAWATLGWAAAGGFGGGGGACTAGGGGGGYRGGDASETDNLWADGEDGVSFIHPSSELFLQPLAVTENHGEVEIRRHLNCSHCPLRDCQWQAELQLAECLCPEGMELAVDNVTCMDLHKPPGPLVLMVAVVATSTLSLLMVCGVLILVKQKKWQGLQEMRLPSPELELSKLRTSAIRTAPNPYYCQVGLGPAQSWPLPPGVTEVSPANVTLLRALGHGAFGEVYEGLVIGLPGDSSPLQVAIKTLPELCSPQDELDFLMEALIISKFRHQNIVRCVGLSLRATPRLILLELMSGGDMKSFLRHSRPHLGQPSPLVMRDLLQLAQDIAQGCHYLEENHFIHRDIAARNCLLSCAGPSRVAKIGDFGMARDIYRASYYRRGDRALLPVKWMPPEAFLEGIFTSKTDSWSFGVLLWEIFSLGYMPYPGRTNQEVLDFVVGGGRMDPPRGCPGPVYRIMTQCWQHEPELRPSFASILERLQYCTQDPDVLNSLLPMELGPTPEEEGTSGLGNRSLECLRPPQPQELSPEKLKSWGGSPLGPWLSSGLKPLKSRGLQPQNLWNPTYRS
Chain of Mast/stem cell growth factor receptor Kit (Homo sapiens), P10721 [D816V] (P10721 whole entry D816V): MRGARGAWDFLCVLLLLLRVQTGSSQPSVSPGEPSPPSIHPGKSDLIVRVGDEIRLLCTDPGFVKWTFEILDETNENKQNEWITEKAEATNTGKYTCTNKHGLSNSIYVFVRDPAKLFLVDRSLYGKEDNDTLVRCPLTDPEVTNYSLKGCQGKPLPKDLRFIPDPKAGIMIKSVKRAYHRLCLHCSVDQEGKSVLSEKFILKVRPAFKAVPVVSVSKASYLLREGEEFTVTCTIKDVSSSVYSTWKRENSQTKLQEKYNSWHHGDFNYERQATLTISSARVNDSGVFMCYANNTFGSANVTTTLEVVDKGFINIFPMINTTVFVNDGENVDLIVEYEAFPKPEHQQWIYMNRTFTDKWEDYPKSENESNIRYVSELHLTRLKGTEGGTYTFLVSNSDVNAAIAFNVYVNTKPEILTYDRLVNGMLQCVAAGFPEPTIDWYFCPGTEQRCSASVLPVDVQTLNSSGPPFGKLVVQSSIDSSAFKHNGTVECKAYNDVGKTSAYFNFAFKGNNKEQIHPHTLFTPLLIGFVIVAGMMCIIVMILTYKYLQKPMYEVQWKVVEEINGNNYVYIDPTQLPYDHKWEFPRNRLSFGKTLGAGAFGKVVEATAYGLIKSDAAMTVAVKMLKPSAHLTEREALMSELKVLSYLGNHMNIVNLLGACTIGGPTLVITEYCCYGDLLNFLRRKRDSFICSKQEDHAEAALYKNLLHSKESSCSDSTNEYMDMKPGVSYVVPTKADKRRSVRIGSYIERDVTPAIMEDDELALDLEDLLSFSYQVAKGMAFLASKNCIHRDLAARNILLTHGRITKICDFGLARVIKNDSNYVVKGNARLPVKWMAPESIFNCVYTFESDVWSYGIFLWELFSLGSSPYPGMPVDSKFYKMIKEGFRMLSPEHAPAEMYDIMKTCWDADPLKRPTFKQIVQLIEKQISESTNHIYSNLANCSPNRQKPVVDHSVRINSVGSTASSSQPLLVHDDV
Chain of Tyrosine-protein kinase Lyn (Homo sapiens) (P07948 2-512 limits assumed): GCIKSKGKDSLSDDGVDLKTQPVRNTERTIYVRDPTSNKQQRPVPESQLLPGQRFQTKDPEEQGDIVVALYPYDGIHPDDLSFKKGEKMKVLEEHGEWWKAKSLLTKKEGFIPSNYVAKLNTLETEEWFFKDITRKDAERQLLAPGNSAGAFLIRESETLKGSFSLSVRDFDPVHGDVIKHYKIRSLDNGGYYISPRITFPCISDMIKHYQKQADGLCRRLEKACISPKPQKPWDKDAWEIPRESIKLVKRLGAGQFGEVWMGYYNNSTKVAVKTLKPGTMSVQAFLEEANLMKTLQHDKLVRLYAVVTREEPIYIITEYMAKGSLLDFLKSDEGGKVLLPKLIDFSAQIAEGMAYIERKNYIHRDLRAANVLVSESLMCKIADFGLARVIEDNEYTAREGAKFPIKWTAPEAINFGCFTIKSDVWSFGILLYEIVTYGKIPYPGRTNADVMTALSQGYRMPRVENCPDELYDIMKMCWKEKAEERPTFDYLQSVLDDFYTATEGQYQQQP
Chain of Hepatocyte growth factor receptor (Homo sapiens) (P08581 whole entry): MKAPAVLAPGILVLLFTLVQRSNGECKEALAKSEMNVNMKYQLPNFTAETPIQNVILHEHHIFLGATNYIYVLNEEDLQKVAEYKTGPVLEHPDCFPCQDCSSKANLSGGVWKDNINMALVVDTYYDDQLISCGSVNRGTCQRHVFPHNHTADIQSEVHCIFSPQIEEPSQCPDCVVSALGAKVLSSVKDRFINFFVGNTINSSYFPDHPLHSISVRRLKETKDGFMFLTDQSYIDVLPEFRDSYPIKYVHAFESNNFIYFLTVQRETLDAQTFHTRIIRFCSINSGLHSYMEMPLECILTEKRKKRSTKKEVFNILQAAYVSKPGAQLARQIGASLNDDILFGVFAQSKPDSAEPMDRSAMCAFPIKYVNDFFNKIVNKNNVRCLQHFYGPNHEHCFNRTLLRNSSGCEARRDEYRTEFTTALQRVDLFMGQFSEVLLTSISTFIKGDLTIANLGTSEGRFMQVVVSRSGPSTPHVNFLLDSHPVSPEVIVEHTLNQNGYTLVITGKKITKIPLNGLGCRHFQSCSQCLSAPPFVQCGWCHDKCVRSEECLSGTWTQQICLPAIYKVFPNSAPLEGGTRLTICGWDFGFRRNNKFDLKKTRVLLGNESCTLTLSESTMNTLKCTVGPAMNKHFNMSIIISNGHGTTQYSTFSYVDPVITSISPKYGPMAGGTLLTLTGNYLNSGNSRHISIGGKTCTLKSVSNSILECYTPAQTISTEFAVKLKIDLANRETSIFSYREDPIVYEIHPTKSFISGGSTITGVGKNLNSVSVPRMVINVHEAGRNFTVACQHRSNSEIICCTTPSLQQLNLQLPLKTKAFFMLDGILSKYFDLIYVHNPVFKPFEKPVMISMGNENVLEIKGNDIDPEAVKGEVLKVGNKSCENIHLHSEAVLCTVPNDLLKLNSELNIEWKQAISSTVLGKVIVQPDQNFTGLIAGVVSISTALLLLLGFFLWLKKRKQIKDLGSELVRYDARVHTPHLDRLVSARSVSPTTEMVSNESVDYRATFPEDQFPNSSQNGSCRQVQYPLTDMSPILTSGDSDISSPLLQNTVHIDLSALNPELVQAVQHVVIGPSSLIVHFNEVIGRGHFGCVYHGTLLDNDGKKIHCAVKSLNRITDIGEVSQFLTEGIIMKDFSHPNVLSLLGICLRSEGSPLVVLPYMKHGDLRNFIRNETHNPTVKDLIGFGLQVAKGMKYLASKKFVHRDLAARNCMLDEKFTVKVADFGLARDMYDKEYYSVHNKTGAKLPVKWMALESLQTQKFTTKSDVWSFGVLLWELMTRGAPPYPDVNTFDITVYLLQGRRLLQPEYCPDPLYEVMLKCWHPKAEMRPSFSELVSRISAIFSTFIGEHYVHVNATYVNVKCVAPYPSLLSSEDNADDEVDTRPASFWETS
Chain of Mast/stem cell growth factor receptor Kit (Homo sapiens), P10721 [T670I] (P10721 whole entry T670I): as the sequence (P10721 whole entry D816V) above, with T670I, V816D counted along it
Chain of Mast/stem cell growth factor receptor Kit (Homo sapiens), P10721 [V560G] (P10721 whole entry V560G): as the sequence (P10721 whole entry D816V) above, with V560G, V816D counted along it
Chain of Tyrosine-protein kinase Lck (Homo sapiens) (P06239 2-509 limits assumed): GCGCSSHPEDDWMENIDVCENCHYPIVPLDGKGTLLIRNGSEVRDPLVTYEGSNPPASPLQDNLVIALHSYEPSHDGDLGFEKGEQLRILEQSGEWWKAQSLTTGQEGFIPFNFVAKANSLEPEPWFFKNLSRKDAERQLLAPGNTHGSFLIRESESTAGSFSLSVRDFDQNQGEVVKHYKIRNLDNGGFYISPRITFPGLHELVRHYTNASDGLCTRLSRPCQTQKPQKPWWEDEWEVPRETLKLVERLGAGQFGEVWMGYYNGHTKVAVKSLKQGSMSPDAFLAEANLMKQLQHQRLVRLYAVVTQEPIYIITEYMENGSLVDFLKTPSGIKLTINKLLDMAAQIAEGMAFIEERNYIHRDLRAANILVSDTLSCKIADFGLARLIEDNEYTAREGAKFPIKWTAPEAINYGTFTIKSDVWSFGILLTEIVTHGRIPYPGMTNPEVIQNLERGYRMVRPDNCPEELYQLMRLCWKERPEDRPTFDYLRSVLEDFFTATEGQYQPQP
Chain of Mast/stem cell growth factor receptor Kit (Homo sapiens) (P10721 whole entry): as the sequence (P10721 whole entry D816V) above, with V816D counted along it

As for `CCS(=O)(=O)c1ccc(OC)c(Nc2ncc(-c3cccc(-c4ccccc4F)c3)o2)c1`, the inhibition in experiment [1] is 90.9%; in experiment [2], -0.16%; in experiment [3], 6.62%; in experiment [4] it was 2.77%; in [5], 19.6%; in experiment [6], 4.79%. The inhibition is 19.7% in [7]; 9.89% in [8]; 55.8% in [9]; 1.34% in experiment [10]; 4.54% in [11]; 14.8% in [12]. In addition, the inhibition in experiment [13] came out at 62.5%; in [14], 10.6%; in [15], 55.8%; in experiment [16] it was 0.82%; in experiment [17] it was 3%; in experiment [18], 2.87%. Besides, the figures for the inhibition in [19] and in experiment [20] were 3.52% and 2.39%, respectively.
For `Cc1ccc(C(=O)NC2CCC2)cc1-c1ccc(C(=O)NCC2CC2)cc1`, the inhibition in experiment [1] is 2.43%; in experiment [2], 1.7%; in experiment [3] it was 1.73%; in experiment [4], 2.13%; in experiment [5], -0.64%; in experiment [6], -2.14%. For the same molecule, the inhibition worked out at 2.11% in experiment [7]; 1.6% in experiment [8]; 2.51% in experiment [9]; 2.34% in experiment [10]; 2.04% in experiment [11]; 3.48% in experiment [12]. Further, the inhibition in [13] worked out at 2.47%; in [14], 2.55%; in [15] it was 1.61%; in [16], 2.37%; in [17], 6.88%; in experiment [18], 3.95%. The inhibition in experiment [19] was 6.08%; in experiment [20], 2.41%.
Take `Clc1ccc(CNc2nccc(-c3cnn4ncccc34)n2)cc1`: the inhibition was 19.4% in experiment [1]; 0.92% in experiment [2]; 5.08% in experiment [3]; 1.59% in experiment [4]; 6.47% in experiment [5]; 3.83% in experiment [6]. The inhibition was determined as 7.92% in [7]; 2.31% in [8]; 2.46% in experiment [9]; 0.55% in [10]; 0.38% in experiment [11]; 3.2% in experiment [12]. Further, the inhibition in experiment [13] is 5.62%; in experiment [14], 1.68%; in experiment [15], 3.11%; in experiment [16] it was -0.52%; in experiment [17], 0.99%; in [18] it was 2.02%. Moreover, the inhibition in experiment [19] came out at 7.73%; in experiment [20], 3.18%.
Regarding `c1ccc(Oc2ccc(Nc3ncc(-c4ccccc4)o3)cc2)cc1`, the inhibition in experiment [1] was 19.9%; in experiment [2], -0.64%; in experiment [3], -0.49%; in [4] it was 2.73%; in experiment [5], 5.55%; in experiment [6], -0.1%. The inhibition in experiment [7] came out at 5.53%; in experiment [8], 2.67%; in [9] it was 2.2%; in experiment [10] it was 1.67%; in experiment [11], 1.13%; in experiment [12] it was 3.36%. In addition, the inhibition in experiment [13] was 2.98%; in [14], 1.38%; in [15], 2.09%; in experiment [16] it was 0.19%; in experiment [17], 0.42%; in experiment [18], 1.79%. The inhibition in experiment [19] was found to be 7.6%; in experiment [20], 1.27%.
On to `O=C(Nc1n[nH]c2cc(-c3cc(F)ccc3F)ccc12)C1CC1`, for which the inhibition amounted to 7.05% in experiment [1]; 1.5% in experiment [2]; 3.88% in [3]; 2.63% in experiment [4]; 3.43% in [5]; 1.22% in [6]. For the same molecule, the inhibition in experiment [7] stood at 1.15%; in experiment [8], 1.37%; in experiment [9] it was 6.57%; in experiment [10], 6.64%; in experiment [11] it was 2.7%; in experiment [12], 5.22%. For the same molecule, the inhibition in [13] was 5.51%; in experiment [14] it was 3.27%; in experiment [15], 2.53%; in experiment [16], 0.82%; in experiment [17], 2.71%; in [18], 6.12%. For the same molecule, the inhibition in experiment [19] worked out at 4.36%; in experiment [20] it was 3.35%.
Consider `CNC(=O)c1cncc(/C=C/c2c(C)cccc2C)c1`, for which the inhibition in experiment [1] is 51.7%; in [2], 1.76%; in experiment [3], 0.69%; in experiment [4], -0.72%; in experiment [5] it was -0.77%; in [6], 3.1%. The inhibition in experiment [7] is 17.2%; in experiment [8] it was 3.11%; in experiment [9], 30%; in [10] it was -1.27%; in experiment [11] it was -0.39%; in experiment [12] it was 22.1%. In addition, the inhibition in experiment [13] is 72.4%; in experiment [14], 17.6%; in [15] it was 67.8%; in experiment [16], -0.47%; in experiment [17], 3.56%; in experiment [18], -0.92%. Besides, the results for the inhibition in experiment [19] and in experiment [20] were 1.41% and 3.8%, respectively.

A word on the inhibition: it is the relative decrease from the control value, in per cent.
